Test results as given in PubChem BioAssay (NCI).
About 83,000 compounds went through this panel and 20% of them were active in at least one assay; those are over-represented in the sample as a whole.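 96-well plates, one dose, 48 hours. Percent growth reported; active if below 10.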 A number with no mark means an inactive call. Active and inactive are the calls of the source.

Tested on: T-47D breast
Assay: NCI-60 one-dose screen, 48 h (100 = growth as untreated, 0 = no growth, -100 = all killed)
Conditions: 10 µM unless noted

Point of comparison: `CC(=O)N1N=C(c2ccc(C)cc2)CC1c1cn(-c2ccccc2)nc1-c1cccc(Nc2ccnc3cc(Cl)ccc23)c1` (configuration not stated), growth 23.4%. Against it:
- O=C(CS)OCC(COC(=O)CS)(COC(=O)CS)COC(=O)CS — higher, 89.1%
- CCN(CC)CCC(CNc1ccnc2cc(Cl)ccc12)c1ccc(O)cc1 (configuration not stated) — higher, 114%

`CNC(=O)c1ccccc1Sc1ccc2c(/C=C/c3ccccn3)n[nH]c2c1` was tested, and the growth was -12.4% (active).

Tested on: BT-549 breast
Assay: as above
Conditions: 10 µM unless noted

Point of comparison: `Nc1nc(N)c2c(n1)NC(c1sc(Cl)nc1Cl)CC(c1ccc3c(c1)OCO3)=N2` (configuration not stated), growth 27.2%. Against it:
- COc1ccc(C2C3CCc4ccccc4C3=NN2C(=O)c2cc(OC)c(OC)c(OC)c2)cc1O (configuration not stated) — higher, 89%
- CCOC(=O)c1ccc(NC(=O)NC2=NCCS2)cc1 — lower, 24.2%
- CC(C)COC(=O)NC(C)(C)C — higher, 102%
- Cn1c(=O)c2[nH]c(Cc3ccc4c(c3)OCO4)nc2n(C)c1=O — higher, 103%
- Cc1ccccc1N1C(c2ccccc2)=NNC12C=CC(=O)c1c(O)cccc12 (configuration not stated) — higher, 77%
- Nc1nc(N)c2c(n1)NC(c1sc(Cl)nc1Cl)CC(c1ccccc1)=N2 (configuration not stated) — higher, 44.5%

For `C=C1NC(=O)C(C(C)CC)NC(=O)C2CSCC(NC(=O)CCC(=O)O)C(=O)NC(Cc3ccccc3)C(=O)NC(C)C(=O)NC(CC(C)CC)C(=O)NC(C(=O)NC(Cc3ccccc3)C(=O)N3CCCC3C(=O)N2)C(C)OC(=O)C(CO)NC(=O)C(C(O)COC)N(C)C(=O)C(C(C)C)NC(=O)C(CC(C)CC)NC1=O` (configuration not stated), the growth was 7.87% [6 µM] (active).
